Reference: PubChem BioAssay (NCI)
About 83,000 compounds went through this panel and 20% of them were active in at least one assay; those are over-represented in the sample as a whole.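 Method: cells in 96-well plates; compound added at one concentration; 48 h incubation; percent growth measured; values under 10 scored active.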 Active and inactive are the calls of the source.

What was measured:
Assay in all cases: NCI-60 one-dose screen, 48 h (100 = growth as untreated, 0 = no growth, -100 = all killed)
Settings in all cases: 10 µM unless noted
DU-145 prostate = system: DU-145 prostate
K-562 leukemia = system: K-562 leukemia
MALME-3M melanoma = system: MALME-3M melanoma
MDA-MB-231 breast = system: MDA-MB-231 breast
RXF 393 renal = system: RXF 393 renal
SF-268 CNS = system: SF-268 CNS
SF-295 CNS = system: SF-295 CNS
SF-539 CNS = system: SF-539 CNS
UACC-257 melanoma = system: UACC-257 melanoma
M14 melanoma = system: M14 melanoma
HCT-15 colon = system: HCT-15 colon
HT29 colon = system: HT29 colon
SNB-75 CNS = system: SNB-75 CNS
U251 CNS = system: U251 CNS
PC-3 prostate = system: PC-3 prostate
UACC-62 melanoma = system: UACC-62 melanoma
LOX IMVI melanoma = system: LOX IMVI melanoma
SK-MEL-28 melanoma = system: SK-MEL-28 melanoma
SNB-19 CNS = system: SNB-19 CNS
SK-MEL-5 melanoma = system: SK-MEL-5 melanoma

Measured: growth

[2H]C([2H])([2H])Oc1ccc(F)cc1/C=C/C(=O)/C=C(O)/C=C/c1cc(F)ccc1OC([2H])([2H])[2H]
inactive: DU-145 prostate 95.3% | K-562 leukemia 84% | MALME-3M melanoma 104% | MDA-MB-231 breast 108% | RXF 393 renal 103% | SF-268 CNS 89.8% | SF-295 CNS 103% | SF-539 CNS 107% | UACC-257 melanoma 89.6% | M14 melanoma 85.1% | HCT-15 colon 79.9% | HT29 colon 98.8% | SNB-75 CNS 94.9% | U251 CNS 76.8% | PC-3 prostate 93.1% | UACC-62 melanoma 80.6% | LOX IMVI melanoma 85.1% | SK-MEL-28 melanoma 116%

C[C@H](CCCC(=O)NCC#CCN1CCN(C)CC1)[C@H]1CC[C@H]2[C@@H]3CC[C@@H]4CC(=O)CC[C@]4(C)[C@H]3CC[C@]12C
inactive: DU-145 prostate 102% | K-562 leukemia 57.9% | MALME-3M melanoma 65.7% | MDA-MB-231 breast 102% | RXF 393 renal 86.3% | SF-268 CNS 95.5% | SF-295 CNS 106% | SF-539 CNS 78.6% | UACC-257 melanoma 96.3% | M14 melanoma 85.1% | HCT-15 colon 78.6% | HT29 colon 32.2% | SNB-19 CNS 102% | U251 CNS 88% | PC-3 prostate 77.1% | SK-MEL-5 melanoma 90.7% | UACC-62 melanoma 97.7% | LOX IMVI melanoma 86.7% | SK-MEL-28 melanoma 89.3%

C#CCn1cnc2cnc(Nc3cccc(NC(=O)C=C)c3)nc21
inactive: DU-145 prostate 93.5% [6.25 µM] | MALME-3M melanoma 76.7% [6.25 µM] | MDA-MB-231 breast 81.5% [6.25 µM] | RXF 393 renal 86.6% [6.25 µM] | SF-268 CNS 84.7% [6.25 µM] | SF-295 CNS 72.4% [6.25 µM] | SF-539 CNS 72.3% [6.25 µM] | UACC-257 melanoma 61.5% [6.25 µM] | M14 melanoma 62% [6.25 µM] | HCT-15 colon 91.7% [6.25 µM] | HT29 colon 70.5% [6.25 µM] | SNB-75 CNS 86.2% [6.25 µM] | U251 CNS 75.5% [6.25 µM] | UACC-62 melanoma 62.5% [6.25 µM] | LOX IMVI melanoma 82.7% [6.25 µM] | SK-MEL-28 melanoma 82.2% [6.25 µM]
active: K-562 leukemia 5.9% [6.25 µM] | PC-3 prostate 9.21% [6.25 µM]

Cn1cc(-c2ccc(-c3cn(C)c4ccc(Cl)cc34)[nH]2)c2cc(Cl)ccc21
inactive: DU-145 prostate 32% | HT29 colon 21.9%
active: K-562 leukemia -29.8% | MALME-3M melanoma -59.1% | MDA-MB-231 breast -48.5% | RXF 393 renal -51.3% | SF-268 CNS -67.2% | SF-295 CNS -15.1% | SF-539 CNS -56.1% | UACC-257 melanoma -34.7% | M14 melanoma -75.2% | HCT-15 colon -66.3% | SNB-19 CNS -68.5% | U251 CNS -100% | PC-3 prostate -56.5% | SK-MEL-5 melanoma -98.6% | UACC-62 melanoma -82.3% | LOX IMVI melanoma -95.2%

COc1ccc(CCN(CC(=O)N(CC(N)=O)C2CCC[C@@H]2OCc2ccccc2)C(=O)CN(C(=O)CN(CCc2ccc(Cl)cc2)C(=O)CN(C(=O)CN(C)Cc2ccccc2F)[C@H](C)C2CCCCC2)[C@H](C)C2CCCCC2)cc1OC (stereo partly drawn)
inactive: DU-145 prostate 43.7% | K-562 leukemia 10.4% | MALME-3M melanoma 51.7% | MDA-MB-231 breast 29.7% | SF-268 CNS 26.5% | SF-539 CNS 33.7% | M14 melanoma 19.3% | HCT-15 colon 33.7% | SNB-19 CNS 33.9% | U251 CNS 21.5% | PC-3 prostate 15% | UACC-62 melanoma 33.8% | SK-MEL-28 melanoma 32.5%
active: RXF 393 renal -10% | SF-295 CNS -0.412% | UACC-257 melanoma -5.66% | HT29 colon 0.386% | SK-MEL-5 melanoma -41.8% | LOX IMVI melanoma -33%

O=C(Nc1ccc(Br)cc1)C1=NCCCCN1
inactive: DU-145 prostate 85.1% | K-562 leukemia 50.8% | MALME-3M melanoma 104% | MDA-MB-231 breast 92.1% | RXF 393 renal 110% | SF-268 CNS 79.6% | SF-295 CNS 98.2% | SF-539 CNS 90.9% | UACC-257 melanoma 100% | M14 melanoma 81.6% | HCT-15 colon 62.2% | HT29 colon 86% | SNB-75 CNS 88.6% | U251 CNS 91.6% | PC-3 prostate 74.4% | SK-MEL-5 melanoma 93.3% | UACC-62 melanoma 58.8% | LOX IMVI melanoma 35.5% | SK-MEL-28 melanoma 114%

O=C(Nc1ccccc1N1CCCC1=O)c1oc2ccc(F)cc2c1-c1cnn(-c2ccccc2)c1
inactive: DU-145 prostate 68.8% [50 µM] | K-562 leukemia 42.9% [50 µM] | MALME-3M melanoma 28.8% [50 µM] | MDA-MB-231 breast 21.7% [50 µM] | RXF 393 renal 25.8% [50 µM] | SF-268 CNS 40.1% [50 µM] | SF-295 CNS 43.5% [50 µM] | SF-539 CNS 30.8% [50 µM] | UACC-257 melanoma 69.9% [50 µM] | M14 melanoma 77.7% [50 µM] | HCT-15 colon 44.9% [50 µM] | HT29 colon 62.2% [50 µM] | SNB-75 CNS 14.8% [50 µM] | U251 CNS 62.8% [50 µM] | PC-3 prostate 39.7% [50 µM] | SK-MEL-5 melanoma 10.6% [50 µM] | UACC-62 melanoma 46.1% [50 µM] | LOX IMVI melanoma 42.2% [50 µM] | SK-MEL-28 melanoma 72% [50 µM]

N#C/C(=C\c1ccc([N+](=O)[O-])cc1)n1nnc2cc(F)c(F)cc21
active: K-562 leukemia 5.08% | MDA-MB-231 breast 8.32% | RXF 393 renal -64.7% | SF-539 CNS -33.7% | HCT-15 colon -7.69% | HT29 colon 0.57% | PC-3 prostate -16% | UACC-62 melanoma -43.7% | LOX IMVI melanoma -97.6%
inactive: DU-145 prostate 14.6% | MALME-3M melanoma 33.1% | SF-268 CNS 31% | SF-295 CNS 98.1% | UACC-257 melanoma 77.4% | M14 melanoma 28.4% | SNB-75 CNS 46.3% | U251 CNS 43.5% | SK-MEL-28 melanoma 101%
